This excerpt belongs to a sample that is enriched for the strongest signals.
Assays:
Assay in all cases: glycan array binding signal (z-score within array); higher = stronger binding
Conditions in all cases: glycan notation: IUPAC condensed, linker removed
Fuc(a1-2)Gal = target: Fuc(a1-2)Gal
How it was run: (§1)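 Glycan array data came from 3228 arrays in the Consortium for Functional Glycomics database, and only arrays with an available protein sequence were kept. Glycan names were put into IUPAC-condensed notation, and columns mapping to the same glycan were averaged. The binding signal is a within-array Z-score, averaged across arrays of one protein sequence run at different concentrations or buffers and across linkers. A negative Z-score can be read as non-binding.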

[1] = target: Fuc(a1-2)Gal(b1-3)GlcNAc(b1-2)Man(a1-3)[Fuc(a1-2)Gal(b1-3)GlcNAc(b1-2)Man(a1-6)]Man(b1-4)GlcNAc(b1-4)GlcNAc
How it was run: as §1

[2] = target: Fuc(a1-2)Gal(b1-3)GlcNAc(b1-3)[Neu5Ac(a2-6)Gal(b1-4)GlcNAc(b1-6)]Gal(b1-4)Glc
How it was run: as §1

Fuc(a1-2)Gal(b1-4)Glc6S = target: Fuc(a1-2)Gal(b1-4)Glc6S
How it was run: as §1

Fuc(a1-2)Gal(b1-4)GlcNAc = target: Fuc(a1-2)Gal(b1-4)GlcNAc
How it was run: as §1

Fuc(a1-2)[Gal(a1-3)]Gal = target: Fuc(a1-2)[Gal(a1-3)]Gal
How it was run: as §1

[3] = target: Fuc(a1-2)[Gal(a1-3)]Gal(b1-3)GlcNAc(b1-2)Man(a1-3)[Fuc(a1-2)[Gal(a1-3)]Gal(b1-3)GlcNAc(b1-2)Man(a1-6)]Man(b1-4)GlcNAc(b1-4)[Fuc(a1-6)]GlcNAc
How it was run: as §1

[4] = target: Fuc(a1-2)[Gal(a1-3)]Gal(b1-4)GlcNAc
How it was run: as §1

[5] = target: Fuc(a1-2)[GalNAc(a1-3)]Gal(b1-4)GlcNAc(b1-2)Man(a1-3)[Fuc(a1-2)[GalNAc(a1-3)]Gal(b1-4)GlcNAc(b1-2)Man(a1-6)]Man(b1-4)GlcNAc(b1-4)GlcNAc
How it was run: as §1

[6] = target: Fuc(a1-2)[GalNAc(b1-3)]Gal
How it was run: as §1

[7] = target: Fuc(a1-3)[Gal(b1-4)]Glc6S
How it was run: as §1

[8] = target: Fuc(a1-3)[Gal(b1-4)]GlcNAc(b1-3)Gal(b1-3)[Fuc(a1-4)]GlcNAc
How it was run: as §1

Fuc(a1-4)GlcNAc = target: Fuc(a1-4)GlcNAc
How it was run: as §1

[9] = target: Gal(a1-3)Gal(b1-4)GlcNAc(b1-2)Man(a1-3)[Gal(a1-3)Gal(b1-4)GlcNAc(b1-2)Man(a1-6)]Man(b1-4)GlcNAc(b1-4)GlcNAc
How it was run: as §1

Gal(a1-3)GalNAc = target: Gal(a1-3)GalNAc
How it was run: as §1

[10] = target: Gal(a1-4)Gal(b1-3)GlcNAc(b1-2)Man(a1-3)[Gal(a1-4)Gal(b1-3)GlcNAc(b1-2)Man(a1-6)]Man(b1-4)GlcNAc(b1-4)GlcNAc
How it was run: as §1

Gal(a1-4)Gal(b1-4)GlcNAc = target: Gal(a1-4)Gal(b1-4)GlcNAc
How it was run: as §1

[11] = target: Gal(a1-4)Gal(b1-4)GlcNAc(b1-2)Man(a1-3)[Gal(a1-4)Gal(b1-4)GlcNAc(b1-2)Man(a1-6)]Man(b1-4)GlcNAc(b1-4)GlcNAc
How it was run: as §1

Gal(a1-4)GlcNAc = target: Gal(a1-4)GlcNAc
How it was run: as §1

[12] = target: Gal(b1-3)GlcNAc(b1-2)Man(a1-3)[Gal(b1-3)GlcNAc(b1-2)Man(a1-6)]Man(b1-4)GlcNAc(b1-4)GlcNAc
How it was run: as §1

[13] = target: Gal(b1-3)GlcNAc(b1-2)Man(a1-3)[Gal(b1-3)GlcNAc(b1-2)Man(a1-6)]Man(b1-4)GlcNAc(b1-4)[Fuc(a1-6)]GlcNAc
How it was run: as §1

[14] = target: Gal(b1-3)GlcNAc(b1-2)Man(a1-3)[GlcNAc(b1-4)][Gal(b1-3)GlcNAc(b1-2)Man(a1-6)]Man(b1-4)GlcNAc(b1-4)GlcNAc
How it was run: as §1

[15] = target: Gal(b1-3)GlcNAc(b1-2)[Gal(b1-3)GlcNAc(b1-6)]Man(a1-6)[Gal(b1-3)GlcNAc(b1-2)Man(a1-3)]Man(b1-4)GlcNAc(b1-4)GlcNAc
How it was run: as §1

[16] = target: Gal(b1-3)GlcNAc(b1-3)Gal(b1-3)GlcNAc
How it was run: as §1

[17] = target: Gal(b1-3)[Fuc(a1-4)]GlcNAc(b1-3)Gal(b1-4)[Fuc(a1-3)]GlcNAc
How it was run: as §1

[18] = target: Gal(b1-4)GlcNAc(a1-6)Gal(b1-4)GlcNAc
How it was run: as §1

[19] = target: Gal(b1-4)GlcNAc(b1-2)Man(a1-3)Man(b1-4)GlcNAc(b1-4)GlcNAc
How it was run: as §1

[20] = target: Gal(b1-4)GlcNAc(b1-2)Man(a1-3)[GlcNAc(b1-2)Man(a1-6)]Man(b1-4)GlcNAc(b1-4)GlcNAc
How it was run: as §1

[21] = target: Gal(b1-4)GlcNAc(b1-3)Gal(b1-4)GlcNAc(b1-2)Man(a1-3)[Gal(b1-4)GlcNAc(b1-3)Gal(b1-4)GlcNAc(b1-2)Man(a1-6)]Man(b1-4)GlcNAc(b1-4)[Fuc(a1-6)]GlcNAc
How it was run: as §1

[22] = target: Gal(b1-4)GlcNAc(b1-3)Gal(b1-4)GlcNAc(b1-3)Gal(b1-4)GlcNAc(b1-3)Gal(b1-4)GlcNAc(b1-2)[Gal(b1-4)GlcNAc(b1-3)Gal(b1-4)GlcNAc(b1-3)Gal(b1-4)GlcNAc(b1-3)Gal(b1-4)GlcNAc(b1-6)]Man(a1-6)[Gal(b1-4)GlcNAc(b1-3)Gal(b1-4)GlcNAc(b1-3)Gal(b1-4)GlcNAc(b1-3)Gal(b1-4)GlcNAc(b1-2)Man(a1-3)]Man(b1-4)GlcNAc(b1-4)[Fuc(a1-6)]GlcNAc
How it was run: as §1

B1: RBMC1 (Vibrio cholerae) (protein)
chain: QQSQRVVTADNLMYLRSGFAIDAIGTTVNNLVGGPVQGTNGGVLRAPIALDQLQSVEVTSGLYNWGGYHIVAIKFTMKDGSSVLLGSTHYASNKKVETYTVPQGKRIKQINVWTGGWLVEGFQFVY
glycan array binding signal (z-score) (Fuc(a1-2)Gal): -0.366 | glycan array binding signal (z-score) [1]: 1.37 | glycan array binding signal (z-score) [2]: -0.436 | glycan array binding signal (z-score) (Fuc(a1-2)Gal(b1-4)Glc6S): -0.119 | glycan array binding signal (z-score) (Fuc(a1-2)Gal(b1-4)GlcNAc): -0.362 | glycan array binding signal (z-score) (Fuc(a1-2)[Gal(a1-3)]Gal): -0.15 | glycan array binding signal (z-score) [3]: -0.324 | glycan array binding signal (z-score) [4]: -0.311 | glycan array binding signal (z-score) [5]: 0.123 | glycan array binding signal (z-score) [6]: -0.299 | glycan array binding signal (z-score) [7]: -0.164 | glycan array binding signal (z-score) [8]: -0.378 | glycan array binding signal (z-score) (Fuc(a1-4)GlcNAc): -0.041 | glycan array binding signal (z-score) [9]: 2.77 | glycan array binding signal (z-score) (Gal(a1-3)GalNAc): -0.237 | glycan array binding signal (z-score) [10]: 1.41 | glycan array binding signal (z-score) (Gal(a1-4)Gal(b1-4)GlcNAc): -0.178 | glycan array binding signal (z-score) [11]: 3.8 | glycan array binding signal (z-score) (Gal(a1-4)GlcNAc): -0.353 | glycan array binding signal (z-score) [12]: 2.48 | glycan array binding signal (z-score) [13]: 0.912 | glycan array binding signal (z-score) [14]: -0.049 | glycan array binding signal (z-score) [15]: -0.266 | glycan array binding signal (z-score) [16]: -0.311 | glycan array binding signal (z-score) [17]: -0.3 | glycan array binding signal (z-score) [18]: -0.36 | glycan array binding signal (z-score) [19]: -0.354 | glycan array binding signal (z-score) [20]: 1.72 | glycan array binding signal (z-score) [21]: 2.64 | glycan array binding signal (z-score) [22]: -0.194
